Measurements published in PubChem BioAssay.
Activity calls are given as the source filed them.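 How the source made its calls: active means compound whose remaining NAD level is above about 45 nM (limit read from the data); inactive means the rest.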 Positions of bridges follow the written chain, without caps; N, C: chain ends. Non-standard residues stand in square brackets, D forms with d. Residues, ends and D or L forms follow the SMILES beside them. ξ: configuration not given here. *: point of attachment. Heptanoyl(5-Me) = CCC(C)CCCC(=O)*; ξThr(3R) = C[C@@H](O)C(N)C(=O)O; dDab = NCC[C@@H](N)C(=O)O; Dab = NCC[C@H](N)C(=O)O

Molecular target: NAD(+) hydrolase SARM1 (Homo sapiens) (UniProt Q6SZW1)
Test: SARM1 TIR NADase inhibitors, cell lysate, NAD-Glo luminescence (AID 1508614);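 further: higher remaining NAD means stronger inhibition of SARM1 NADase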
Conditions: SAM-TIR HEK293T lysate NADase, at 1 µM, hits give high values

Sequence of NAD(+) hydrolase SARM1 (Homo sapiens) (Q6SZW1 whole entry, looked up): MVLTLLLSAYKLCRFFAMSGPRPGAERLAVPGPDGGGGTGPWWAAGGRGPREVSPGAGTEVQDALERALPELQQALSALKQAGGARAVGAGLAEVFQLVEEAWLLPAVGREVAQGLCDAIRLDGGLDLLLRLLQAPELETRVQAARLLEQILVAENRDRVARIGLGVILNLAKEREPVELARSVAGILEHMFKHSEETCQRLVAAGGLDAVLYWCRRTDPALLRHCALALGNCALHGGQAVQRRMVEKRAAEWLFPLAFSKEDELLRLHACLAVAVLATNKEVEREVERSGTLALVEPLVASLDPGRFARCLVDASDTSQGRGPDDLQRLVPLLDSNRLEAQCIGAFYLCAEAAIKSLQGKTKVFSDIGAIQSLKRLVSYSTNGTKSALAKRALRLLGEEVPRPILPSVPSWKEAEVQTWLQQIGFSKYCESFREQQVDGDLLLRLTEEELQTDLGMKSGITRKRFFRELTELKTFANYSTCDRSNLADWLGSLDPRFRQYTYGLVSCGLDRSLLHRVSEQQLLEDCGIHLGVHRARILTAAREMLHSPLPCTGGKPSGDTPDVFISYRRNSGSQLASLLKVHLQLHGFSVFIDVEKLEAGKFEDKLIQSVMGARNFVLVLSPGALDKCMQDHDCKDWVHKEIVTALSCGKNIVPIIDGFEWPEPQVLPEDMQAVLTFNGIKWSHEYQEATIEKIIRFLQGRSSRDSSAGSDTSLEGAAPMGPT

Remaining NAD, inactive:
CCCCCCCCCCCCCCCC(=O)OC[C@H](O)[C@H]1OC(=O)C(O)=C1O 10 nM
CCC(=O)OCC(=O)[C@@]1(OC(=O)CC)[C@H](C)C[C@H]2[C@H]3[C@H]([C@@H](O)C[C@@]21C)[C@@]1(C)C=CC(=O)C=C1C[C@H]3Cl 10 nM
CCC(C)CCCC(=O)N[C@@H](CCN)C(=O)N[C@H](C(=O)N[C@@H](CCN)C(=O)N[C@H]1CCNC(=O)C([C@@H](C)O)NC(=O)[C@@H](CCN)NC(=O)[C@H](CCN)NC(=O)[C@@H](CC(C)C)NC(=O)[C@@H](CC(C)C)NC(=O)[C@H](CCN)NC1=O)[C@@H](C)O (stereo partly drawn) ({Heptanoyl(5-Me)}-[Dab]T[Dab][Dab][Dab][dL][dL][Dab][dDab][ξThr(3R)]; lactam 4-C) 10 nM
OC[C@H]1O[C@@H](O[C@H]2[C@H](O)[C@@H](O)[C@@H](O)O[C@@H]2CO)[C@H](O)[C@@H](O)[C@H]1O 10 nM
C[C@]12CC[C@@H]3c4ccc(OC(=O)c5ccccc5)cc4CC[C@H]3[C@@H]1CC[C@@H]2O 10 nM
CO/N=C(\C(=O)N[C@@H]1C(=O)N2C(C(=O)O)=C(CSc3nnnn3C)CS[C@H]12)c1csc(N)n1 10 nM
CC1(C)C2CCC1(CS(=O)(=O)O)C(=O)C2=Cc1ccc(C=C2C(=O)C3(CS(=O)(=O)O)CCC2C3(C)C)cc1 10 nM
O=C(O[C@H]1CN2CCC1CC2)N1CCc2ccccc2[C@@H]1c1ccccc1 10 nM
CCCCCCCCCC(=O)N[C@@H](Cc1c[nH]c2ccccc12)C(=O)N[C@@H](CC(N)=O)C(=O)N[C@@H](CC(=O)O)C(=O)N[C@@H]1C(=O)NCC(=O)N[C@@H](CCCN)C(=O)N[C@@H](CC(=O)O)C(=O)N[C@H](C)C(=O)N[C@@H](CC(=O)O)C(=O)NCC(=O)N[C@H](CO)C(=O)N[C@@H]([C@H](C)CC(=O)O)C(=O)N[C@@H](CC(=O)c2ccccc2N)C(=O)O[C@@H]1C 10 nM
CC(=O)N1CCN(c2ccc(OC[C@@H]3CO[C@@](Cn4ccnc4)(c4ccc(Cl)cc4Cl)O3)cc2)CC1 10 nM
CCOC(=S)SSC(=S)OCC 10 nM
CC(C)CC(NC(=O)C(C)NC(=O)CNC(=O)C(NC=O)C(C)C)C(=O)NC(C)C(=O)NC(C(=O)NC(C(=O)NC(C(=O)NC(Cc1c[nH]c2ccccc12)C(=O)NC(CC(C)C)C(=O)NC(Cc1c[nH]c2ccccc12)C(=O)NC(CC(C)C)C(=O)NC(Cc1c[nH]c2ccccc12)C(=O)NC(CC(C)C)C(=O)NC(Cc1c[nH]c2ccccc12)C(=O)NCCO)C(C)C)C(C)C)C(C)C (stereo not given) 10 nM
Cn1nnnc1SCC1=C(C(=O)O)N2C(=O)[C@@H](NC(=O)[C@H](OC=O)c3ccccc3)[C@H]2SC1 10 nM
CC(=O)OCC(=O)[C@@]1(O)CC[C@H]2[C@@H]3CCC4=CC(=O)C=C[C@]4(C)[C@@]3(Cl)[C@@H](Cl)C[C@@]21C 10 nM
OC[C@@H](O)[C@@H](O)CO 10 nM
CN(N=O)C(=O)N[C@@H](C=O)[C@@H](O)[C@H](O)[C@H](O)CO 10 nM
Nc1ncnc(Nc2ccc(Cl)cc2)n1 10 nM
C/C=C(\C)C(=O)OC1[C@H](OC(C)=O)C2(CO)C(CC1(C)C)C1=CCC3C4(C)CCC(O[C@@H]5O[C@H](C(=O)O)[C@@H](O[C@@H]6O[C@H](CO)[C@@H](O)[C@H](O)[C@H]6O)[C@H](O)[C@H]5O[C@H]5O[C@H](CO)[C@@H](O)[C@H](O)[C@H]5O)[C@](C)(CO)C4CCC3(C)[C@]1(C)C[C@H]2O (stereo not given in full) 10 nM
NC(=O)[C@@H]1CCCN1C(=O)[C@H](Cc1cnc[nH]1)NC(=O)[C@@H]1CCC(=O)N1 10 nM
CCC(=O)Oc1ccc2c(c1)CC[C@@H]1[C@@H]2CC[C@]2(C)[C@@H](OC(=O)CC)CC[C@@H]12 10 nM
CC/C=C\C/C=C\C/C=C\C/C=C\C/C=C\C/C=C\CCC(=O)OCC (tested in a mixture with another compound) 10 nM
Nc1ccc(S(=O)(=O)[O-])cc1.Nc1ccc(S(=O)(=O)[O-])cc1.O.O.O.O.[Zn+2] 10 nM
COc1ccc2nc([S@@](=O)Cc3ncc(C)c(OC)c3C)[nH]c2c1 10 nM
CC(=O)O[C@@H]1C[C@@H]2CC[C@@]1(C)C2(C)C 10 nM
CCCCCCCCCC(=O)N[C@H]1[C@H](Oc2c3cc4cc2Oc2ccc(cc2Cl)[C@@H](O[C@@H]2O[C@H](CO)[C@@H](O)[C@H](O)[C@H]2NC(C)=O)[C@@H]2NC(=O)[C@H](NC(=O)[C@@H]4NC(=O)[C@H]4NC(=O)[C@@H](Cc5ccc(c(Cl)c5)O3)NC(=O)[C@@H](N)c3ccc(O)c(c3)Oc3cc(O)cc4c3)c3ccc(O)c(c3)-c3c(OC4O[C@H](CO)[C@@H](O)[C@H](O)[C@@H]4O)cc(O)cc3[C@@H](C(=O)O)NC2=O)O[C@H](CO)[C@@H](O)[C@@H]1O (stereo not given in full) 10 nM
COc1cc(/C=C/C(=O)N2CCCCCCC2)cc(OC)c1OC 10 nM
CC(=O)c1ccc2c(c1)N(CCCN1CCN(CCO)CC1)c1ccccc1S2 10 nM
CCCCCCCCCC[N+](C)(C)Cc1ccccc1 10 nM
Cc1ncc(COP(=O)([O-])[O-])c(CN(CCN(CC(=O)[O-])Cc2c(COP(=O)([O-])[O-])cnc(C)c2[O-])CC(=O)[O-])c1[O-].[H+].[H+].[H+].[Mn+2].[Na+].[Na+].[Na+] 10 nM
C#C[C@]1(OC(C)=O)CC[C@H]2[C@@H]3CCC4=C/C(=N\O)CC[C@@H]4[C@H]3CC[C@@]21CC 10 nM
Oc1ccc(Cl)c2c1CCC2 10 nM
O=C(NCc1ccccc1)OCCO 10 nM
Cc1ccc2c(Br)cc(Br)c(OC(=O)c3ccccc3)c2n1 10 nM
Cn1c2ncnc-2c(O)n(C)c1=O 10 nM
CO[C@H]1C[C@H](O[C@H]2[C@H](C)O[C@@H](O[C@@H]3/C(C)=C/C[C@@H]4C[C@@H](C[C@]5(C=C[C@H](C)[C@@H](C6CCCCC6)O5)O4)OC(=O)[C@@H]4C=C(C)[C@@H](O)[C@H]5OC/C(=C\C=C\[C@@H]3C)[C@]54O)C[C@@H]2OC)O[C@@H](C)[C@@H]1O 10 nM
Cc1cc2nc3c(=O)[nH]c(=O)nc-3n(C[C@H](O)[C@H](O)[C@H](O)COP(=O)(O)O)c2cc1C 10 nM
O=C(O)[C@H](O)[C@@H](O)[C@H](O)[C@H](O)CO 10 nM
CC1/C=C/C=C/C=C/C=C/C=C/C=C/C=C/C(OC2O[C@H](C)[C@@H](O)[C@H](N)[C@@H]2O)CC(O)C(C(=O)O)C(O)CC(=O)CC(O)CC(O)CC(O)CC(=O)CCCC(=O)CC(=O)OC1C(C)CC(C)C(O)CC(=O)c1ccc(N)cc1 (stereo not given in full) 10 nM
CCCCCCOC(=O)/N=C(\N)c1ccc(NCc2nc3cc(C(=O)N(CCC(=O)OCC)c4ccccn4)ccc3n2C)cc1 10 nM
S=C1SCN(Cc2ccccc2)CN1Cc1ccccc1 10 nM
